Screens deposited in PubChem BioAssay by National Center for Advancing Translational Sciences (NCATS).
12-LOX inh = ALOX12 (human) lipoxygenase inhibition. Potency, µM (series often up to 108 µM), without a hit: at the top dose activity change, negative = inhibition, actives largely listed as inhibitors. 1.1% of 580,000 active. purified 12hLO, xylenol orange hydroperoxide absorbance; further: potency means the concentration at half of the fitted maximal effect
Target sequence (P18054 whole entry, looked up): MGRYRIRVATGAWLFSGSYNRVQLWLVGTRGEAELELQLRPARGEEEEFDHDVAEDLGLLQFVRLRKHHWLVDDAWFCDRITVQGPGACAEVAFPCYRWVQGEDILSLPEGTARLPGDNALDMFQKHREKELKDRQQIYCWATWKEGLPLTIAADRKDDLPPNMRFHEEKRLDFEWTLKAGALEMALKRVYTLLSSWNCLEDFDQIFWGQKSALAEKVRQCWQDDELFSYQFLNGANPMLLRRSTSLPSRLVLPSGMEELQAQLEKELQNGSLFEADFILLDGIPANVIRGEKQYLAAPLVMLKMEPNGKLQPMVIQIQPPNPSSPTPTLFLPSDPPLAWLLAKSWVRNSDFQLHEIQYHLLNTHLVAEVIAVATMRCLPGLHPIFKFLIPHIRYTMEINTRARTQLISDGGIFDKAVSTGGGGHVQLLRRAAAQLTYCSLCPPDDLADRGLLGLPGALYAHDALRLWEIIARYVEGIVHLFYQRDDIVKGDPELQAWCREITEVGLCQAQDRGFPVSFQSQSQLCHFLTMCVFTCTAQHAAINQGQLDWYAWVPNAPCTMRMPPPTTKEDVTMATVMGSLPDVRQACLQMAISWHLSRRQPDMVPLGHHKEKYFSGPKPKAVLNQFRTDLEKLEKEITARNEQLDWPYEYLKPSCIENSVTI
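Hydroperoxide product was detected by ferrous iron/xylenol orange as the 573 to 405 nm absorbance ratio. Arachidonic acid at 40 uM (final) was turned over for 30 min at room temperature by 150 nM human 12hLO, pH 7.0 Hepes buffer, after 15 min compound preincubation.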
DT40 TDP1 no CPT = qHTS for Inhibitors of human tyrosyl-DNA phosphodiesterase 1 (TDP1): qHTS in cells in absence of CPT. DT40 Tdp1-/- hTDP1 cells, no CPT, ATP luminescence, 48 h. Potency, µM (series often up to 46.2 µM), inactives show at the top dose activity change, negative = growth inhibition, most hits filed as inhibitors. 15% of 420,000 active; further: potency means the concentration at half of the fitted maximal effect; nearly all actives have a fitted effect of over 55% in size
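Cells were dispensed at 400 per well, compounds added by pin tool, plates incubated ≥48 hr at 37 °C, then CellTiter-Glo added for 30 min at room temperature before luminescence reading. Line: DT40 Tdp1-/- complemented with hTDP1; camptothecin omitted.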
HT1080 IDH1KD tx = kills HT-1080 cells with IDH1 knockdown; HT-1080 IDH1 knockdown viability, ATP luminescence, 48 h; Potency, µM (top dose mostly 46.1 µM), for inactives: at the highest dose activity, negative = toxicity, usual class: cytotoxic; 2% of 360,000 active;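 further: potency means the concentration at half of the fitted maximal effect; 0% = DMSO wells and -100% = cell-free medium wells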
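Using the IDH1-knockdown HT-1080 line run in the same batch and compound series as the NT line, viability after 48 h at 37 °C was determined by CellTiter-Glo luminescence and expressed as % activity.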
HT1080-NT tox = kills 2HG-producing HT-1080-NT fibrosarcoma cells | HT-1080-NT fibrosarcoma viability, CellTiter-Glo ATP luminescence, 48 h | Potency, µM (series often up to 46.1 µM), without a hit: at the highest dose activity, negative = less viability, actives largely listed as cytotoxic | 1.6% of 360,000 active;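 further: NT is the 2HG producing partner of a matched IDH1 knockdown line; potency means the concentration at half of the fitted maximal effect; 0% = DMSO-treated cells and -100% = media-only wells without cells; nearly all actives have a fitted effect of over 55% in size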
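Fibrosarcoma NT cells, 750 per well in 5% FBS RPMI, were exposed to compound for 48 hours. Viability: CellTiter-Glo luminescence.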
DT40 TDP1 CPT = DT40-hTDP1 cell growth loss with CPT. chicken DT40 Tdp1-/-;hTDP1 cells + 20 nM CPT, ATP luminescence, 48 h. 12% of 420,000 active. Potency, µM (titrated, usually from 46.2 µM), inactives show at the highest dose activity change, negative = growth inhibition, usual class: inhibitors; further: potency means the concentration at half of the fitted maximal effect; nearly all actives have a fitted effect of over 55% in size
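Chicken DT40 Tdp1-/- cells complemented with human TDP1, 400 cells/well, exposed to compounds plus 20 nM camptothecin for at least 48 h at 37 C; viability read as ATP content by CellTiter-Glo luminescence.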
IL1B secr inh = inflammasome signaling inhibition, IL-1 beta readout; THP-1 LPS/ATP IL-1B secretion, AlphaLISA, 16 h; stronger effect = lower value; activity change, % at 57.5 µM; 4.7% of 360,000 active; AID 743279; in the data active means activity change below about -50%; inconclusive means mostly about -30% to -49%
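Secreted IL-1B measured by AlphaLISA bead assay after 16 h compound exposure of THP-1 cells; compounds (final up to 57.5 uM) added 1 h before LPS (250 ng/mL) and ATP (1.25 mM) stimulation; lower signal means less secretion.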
An asterisk follows results filed as active; u = inconclusive; x = no result given; [ ] = remark or other dose. The entries come from a sample that favours hits as a whole. Unless noted, the call rests on the fitted dose curve; in most records, active means well fitted curve in the direction sought with a large enough effect; inconclusive means small, poorly fitted or top-dose-only effect, or another doubt; inactive means no such curve, though single readings can be large; an effect the other way counts as inactive or inconclusive. Unless noted, on the % scale 0 is the no-effect control and ±100 the full control effect.

SMILES	12-LOX inh	DT40 TDP1 no CPT	HT1080 IDH1KD tx	HT1080-NT tox	DT40 TDP1 CPT	IL1B secr inh
CCCN1Cc2cccc(C(=O)NC(CC(=O)OCC)c3ccc(OC(C)C)cc3)c2C1=O (configuration not stated)	-4%	21µM*	-9%	-15%	u	30
COc1cc(/C=C2\CCc3c2nc2ccccc2c3C(=O)O)cc(OC)c1OC	u	-17%	u	u	-4%	20
CC(CNC(=O)Cn1ncc2c3ccccc3n(Cc3cccc(Cl)c3)c2c1=O)c1ccccc1 (configuration not stated)	u	u	x	x	18µM*	x
Cc1ccccc1-c1cc2nc(NCCN3CCCC3)n(C)c(=O)c2s1	-21%	u	u	u	u	-27
COCCNC(=O)C1(C)CCN(C(=O)c2cccnc2Oc2ccccc2)C1 (configuration not stated)	-7%	0%	27%	u	5%	32
Cc1ccc(NC(=O)Nc2nnc(N3CCCC3)s2)cc1C	-59%	-11%	x	x	-1%	x
CCSc1nc(-c2ccccc2)c(C#N)c(=O)[nH]1	-11%	2%	-2%[9.24 µM]	-9%	4%	22
Cc1nc2ccccc2c(C)c1CC(=O)NCCc1ccccc1F	18µM*	x	x	x	x	x
Clc1ccc(CNC[C@H]2Cn3c(-c4ccccc4)cnc3CO2)cc1	25µM*	x	x	x	x	x
O=S(=O)(c1ccccc1Cl)N1CCCC1c1nncn1Cc1ccncc1 (configuration not stated)	32%	x	x	x	x	x
CCNc1nc(NC(C)C)nc(Oc2ccc(=O)n(C)n2)n1	-2%	13%	18%	9%	6%	-6
COc1ccc(Nc2nnc(-c3ccc(C(N)=O)cc3)c3ccccc23)cc1	u	u	-2%	-4%	u	u
Cc1ccccc1NC(=O)NCC1CCN(c2ccc(S(=O)(=O)N3CCOCC3)cc2)CC1	1%	21µM*	-2%	-16%	23µM*	-9
CCOC(=O)N1CCc2c(sc3c2C(=O)NC(c2cc(OC)c(OC)c(OC)c2)N3)C1 (configuration not stated)	-3%	5.2µM*	x	x	3.7µM*	x
CC(CCO)Nc1nc2c(c(=O)n(C)c(=O)n2C)n1Cc1ccc(F)cc1 (configuration not stated)	14%	x	x	x	x	x
c1cnc(N2CCN(c3nc4ccccc4n4cnnc34)CC2)nc1	10%	-22%	5%	2%	-12%	-11
CC(C)(C)C(=O)C(Cl)C(=O)Nc1ccccc1 (configuration not stated)	-9%	4.1µM*	u	2%	5.2µM*	u
CCOC(=O)C1=CN(Cc2ccc(OC)cc2)C=C(C(=O)OCC)C1c1cccs1	-18%	u	1%	-4%	u	-64*
COc1ccccc1CNc1ccc2c(c1)CCC2	0%	10µM*	-8%	-14%	4.6µM*	-60*
CCCCCCCCCn1ccc(=N)cc1	79%	0.15µM*	15µM*	u	0.23µM*	-94*
Oc1ccccc1C1=NN(c2ccccc2)C(c2ccc(F)cc2)C1 (configuration not stated)	0%	u	-6%	-9%	-16%	-7
O=C(Nc1cccc(Cl)c1)N1CC2CCCN2c2ccccc21 (configuration not stated)	-12%	u	x	x	u	x
O=C(Nc1cnn(Cc2ccc(Cl)cc2Cl)c1)c1noc2c1CCc1ccccc1-2	-6%	u	x	x	16µM*	x
Cc1c(NC(=O)COC(=O)c2cc3c4ccccc4n(C)c3s2)c(=O)n(-c2ccccc2)n1C	u	-30%	-1%	-12%	-14%	-55*
COc1cc(NC(=O)CSc2ccc(-c3sc(-c4ccccc4)nc3C)nn2)cc(OC)c1	-20%	16µM*	x	x	-87%	x
SMILES	12-LOX inh	DT40 TDP1 no CPT	HT1080 IDH1KD tx	HT1080-NT tox	DT40 TDP1 CPT	IL1B secr inh
O=C(c1ccc2c(c1)OCO2)N1CCN2C(=O)N(Cc3ccc(F)cc3)C[C@H]2C1	28%[176 µM]	x	x	x	x	x
COc1ccc(C2=NS(=O)(=O)N(C)C(C(=O)N3CCc4ccccc4C3)=C2)cc1OC	143%	9.2µM*	0%	-12%	18µM*	37
Cn1cc(/C(Cc2ccccc2)=N\O)c2ccccc21	50%	16µM*	-24%	-17%	23µM*	54
Cc1nc(-c2ccc(S(=O)(=O)N3CCN(c4cccc(C(F)(F)F)c4)CC3)cc2)co1	-25%	18µM*	x	x	u	x
CCOc1cccc(CNCCO)c1OCc1ccc(Cl)cc1Cl	-14%	16µM*	-25%	-4%	16µM*	0
CC(C)(C)c1ccc(C(=O)N2CCC2(C)C(=O)NCc2cccs2)cc1 (configuration not stated)	0%	0.65µM*	u	u	6.5µM*	0
C=C1/C(=C\C=C2/CCC[C@]3(C)[C@@H]([C@H](C)OCCC(C)(C)O)CC[C@@H]23)C[C@@H](O)C[C@@H]1O	x	u	x	x	15µM*	x
COc1ccc(-c2csc(C(NC(C)=O)c3cccc(F)c3)n2)cn1 (configuration not stated)	u	u	29%	19%	15µM*	-16
COC(=O)c1ccccc1NC(=O)c1ccccc1OC	-17%	-25%	-3%	-6%	-8%	0
Cn1nnnc1SCCCNCc1cccc(OCc2ccccc2Cl)c1	-17%	16µM*	x	x	18µM*	x
CC(C)N1C(=O)[C@@H]2[C@@H](CCN2C(=O)CSCC(=O)O)N(Cc2cccc(F)c2)C1=O	35µM*	x	x	x	x	x
CCCCCC[N+](C)(C)CCSSCC[N+](C)(C)CCCCCC	126%	-5%	1%	11%	-7%	-11
CC(C)C1CN(Cc2cscn2)CCC(=O)N1Cc1ccc(F)cc1 (configuration not stated)	43%	x	x	x	x	x
O=C(NCCN1CCCCC1)C1(CCO)CCN(c2ncccn2)C1 (configuration not stated)	66%	x	x	x	x	x
O=C(c1cccc(Cl)c1)N1CCN(C(=O)c2nnn3c2COC(c2ccc(Cl)cc2)C3)CC1 (configuration not stated)	19%	x	x	x	x	x
Cc1cc(C)c2nc(Cl)c(CN(Cc3ccco3)C(=O)Nc3ccccc3C)cc2c1	7%	4.6µM*	5.6µM*	5µM*	5.2µM*	65
CCCNc1c(NC(=O)Nc2ccc(Br)cc2F)c(=O)oc2ccccc12	-6%	x	x	x	x	x
